Compounds without any hit were thinned out: in the full panel of roughly 83,000, 20% have a hit.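 Growth was measured after 48 h exposure to one concentration of compound in 96-well plates. Values under 10 count as active.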 Unmarked numbers belong to inactive results. Activity calls are given as the source filed them.

Among the test systems are NCI-H23 lung; NCI-H226 lung; NCI-H322M lung; HOP-62 NSCLC; NCI-H460 lung; HOP-92 NSCLC; NCI-H522 lung; A549/ATCC NSCLC; 786-0 renal; COLO 205 colon; DU-145 prostate; K-562 leukemia; MALME-3M melanoma; MDA-MB-231 breast; RXF 393 renal; SF-268 CNS; SF-295 CNS; SF-539 CNS; UACC-257 melanoma; M14 melanoma.
Assay in all cases: NCI-60 one-dose screen, 48 h (100 = growth as untreated, 0 = no growth, -100 = all killed)
Common to all, as to settings: 10 µM unless noted

`CC1(C)CC(=O)C2=C(C1)OC(C(=O)c1ccccc1)C2c1cccc(Oc2ccccc2)c1` (stereo not given): the growth is 48.5% in the assay on NCI-H23 lung; 53.3% with NCI-H226 lung; 75.1% with NCI-H322M lung; 66.7% in the assay with HOP-62 NSCLC; 51.4% in the assay on NCI-H460 lung; 13.4% in the assay on HOP-92 NSCLC. Also, the growth in the assay with NCI-H522 lung was 38.2%; in the assay on A549/ATCC NSCLC, 29.9%; with 786-0 renal, 53.1%; with COLO 205 colon it was 38.3%; in the assay with DU-145 prostate it was 68.1%; with K-562 leukemia, 31.7%. Moreover, the growth in the assay with MALME-3M melanoma is 59.5%; with MDA-MB-231 breast it was 50.4%; in the assay with RXF 393 renal, 42.8%; with SF-268 CNS, 44.6%; in the assay on SF-295 CNS, 32.6%; with SF-539 CNS, 63.9%. Also, the growth in the assay with UACC-257 melanoma was 45.5%; in the assay with M14 melanoma, 36.8%.

With `O=C1/C(=C/c2cccc(Br)c2)COc2ccc(O)c(O)c21`, the growth is 17% in the assay with NCI-H23 lung; 83.4% in the assay on NCI-H226 lung; 25.7% in the assay with NCI-H322M lung; -30.8% (active) with HOP-62 NSCLC; 5.86% (active) in the assay on NCI-H460 lung; -41.1% (active) in the assay with HOP-92 NSCLC. Moreover, the growth in the assay with NCI-H522 lung is -67.6% (active); in the assay with A549/ATCC NSCLC it was 11.2%; with 786-0 renal, -86.9% (active); with COLO 205 colon, 6.56% (active); with DU-145 prostate, -7.02% (active); in the assay with K-562 leukemia, 10.3%. Also, the growth is -44.9% (active) in the assay on MALME-3M melanoma; -26.7% (active) in the assay on MDA-MB-231 breast; -56.5% (active) in the assay on RXF 393 renal; -23.9% (active) in the assay on SF-268 CNS; 34.8% in the assay with SF-295 CNS; -85.4% (active) in the assay on SF-539 CNS. Besides, the growth was 10.9% with UACC-257 melanoma and -5.09% (active) in the assay on M14 melanoma.

For the molecule `NCCCCCNc1noc(Cc2c[nH]c3cc(Br)ccc23)n1`, the growth in the assay on NCI-H23 lung is 30.9%; in the assay on NCI-H226 lung it was 61%; with NCI-H322M lung it was 33.4%; with HOP-62 NSCLC, 21.6%; with NCI-H460 lung it was 12.8%; in the assay on HOP-92 NSCLC, 19.7%. Further, the growth with NCI-H522 lung is -38.3% (active); in the assay on A549/ATCC NSCLC, 24.6%; in the assay on 786-0 renal, 43.2%; in the assay on COLO 205 colon it was -0.719% (active); in the assay with DU-145 prostate it was 2.36% (active); in the assay on K-562 leukemia it was 14.3%. Further, the growth in the assay on MALME-3M melanoma is 13.5%; in the assay on MDA-MB-231 breast it was 51.2%; with RXF 393 renal, -11.5% (active); in the assay with SF-268 CNS, 54.1%; in the assay with SF-295 CNS, 7.26% (active); in the assay with SF-539 CNS, -23% (active). Besides, the growth is 54.8% in the assay with UACC-257 melanoma and -26.3% (active) in the assay on M14 melanoma.

`CN1CCN(Cc2ccc(NC(=O)c3cncc(C#Cc4c(N)ncc5ccccc45)c3)cc2C(F)(F)F)CC1`: the growth in the assay with NCI-H23 lung is -59.1% (active); in the assay with NCI-H226 lung, -11.8% (active); in the assay on NCI-H322M lung, -37% (active); with HOP-62 NSCLC, -83.7% (active); with NCI-H460 lung, -71.5% (active); in the assay on HOP-92 NSCLC, -59.2% (active). In addition, the growth in the assay on NCI-H522 lung was -83.9% (active); in the assay with A549/ATCC NSCLC, -87.7% (active); in the assay on 786-0 renal, -80.8% (active); in the assay with COLO 205 colon, -90.4% (active); with DU-145 prostate it was -95.6% (active); with K-562 leukemia, -37% (active). In addition, the growth was -84.8% (active) in the assay on MALME-3M melanoma; -88.7% (active) with MDA-MB-231 breast; -97% (active) in the assay on RXF 393 renal; -65.1% (active) with SF-268 CNS; -59.9% (active) in the assay with SF-295 CNS; -97% (active) in the assay on SF-539 CNS. Moreover, the growth in the assay with UACC-257 melanoma is -72.2% (active); with M14 melanoma, -73.9% (active).

With `C=C(C)[C@@H]1CC[C@]2(COCCCNCCCN)CC[C@]3(C)[C@H](CC[C@@H]4[C@@]5(C)CC[C@H](OCCCN)C(C)(C)[C@@H]5CC[C@]43C)[C@@H]12`, the growth in the assay with NCI-H23 lung is -73.2% (active); with NCI-H226 lung, 45.2%; in the assay on NCI-H322M lung, 41.7%; with HOP-62 NSCLC it was -59.1% (active); in the assay with NCI-H460 lung it was -83% (active); in the assay with HOP-92 NSCLC it was 75.3%. The growth was -69.6% (active) in the assay on NCI-H522 lung; -66.6% (active) with A549/ATCC NSCLC; -83.6% (active) with 786-0 renal; -31.1% (active) with COLO 205 colon; -49.5% (active) in the assay with DU-145 prostate; -40% (active) in the assay on K-562 leukemia. In addition, the growth in the assay on MALME-3M melanoma was -88.1% (active); with MDA-MB-231 breast, -85.6% (active); in the assay with RXF 393 renal, 28.8%; with SF-268 CNS it was -35% (active); in the assay with SF-295 CNS it was 102%; in the assay with SF-539 CNS, -95.7% (active). Besides, the growth in the assay with UACC-257 melanoma was 13.8%; in the assay on M14 melanoma it was -83% (active).

As for `N=C(N)c1ccc(-c2ccc(-c3ccccc3)s2)nc1`, the growth with NCI-H23 lung was 94.1%; in the assay with NCI-H226 lung, 92.8%; with NCI-H322M lung it was 80.4%; in the assay with HOP-62 NSCLC, 88.8%; in the assay on NCI-H460 lung, 23.1%; with HOP-92 NSCLC, 70.2%. In addition, the growth with NCI-H522 lung is 83.9%; in the assay with A549/ATCC NSCLC, 83.8%; in the assay with 786-0 renal, 91.3%; in the assay with COLO 205 colon, -6.33% (active); in the assay on DU-145 prostate it was 92.1%; with K-562 leukemia, 14.5%. In addition, the growth was 101% in the assay on MALME-3M melanoma; 86.1% with MDA-MB-231 breast; 87.2% with RXF 393 renal; 93.8% in the assay with SF-268 CNS; 88% in the assay with SF-295 CNS; 88.2% in the assay with SF-539 CNS. For the same molecule, the growth is 96% with UACC-257 melanoma and 88.7% in the assay with M14 melanoma.

As for `CCOC(=O)c1cc(C(=O)c2cc(OC)cc(OC)c2)n2ccccc12`, the growth in the assay on NCI-H23 lung was 67.3%; with NCI-H226 lung, 73.5%; in the assay with NCI-H322M lung, 86.3%; in the assay on HOP-62 NSCLC, 30%; with NCI-H460 lung, 15%; with HOP-92 NSCLC it was 64.3%. For the same molecule, the growth was 40.9% with NCI-H522 lung; 35.7% with A549/ATCC NSCLC; 36.4% with 786-0 renal; 13.5% in the assay on COLO 205 colon; 53.8% in the assay on DU-145 prostate; 15.8% with K-562 leukemia. Further, the growth in the assay on MALME-3M melanoma was 31.8%; in the assay on MDA-MB-231 breast, 55.8%; in the assay on RXF 393 renal it was 49.6%; in the assay with SF-268 CNS, 46.8%; in the assay with SF-295 CNS, 26.1%; in the assay on SF-539 CNS, 44.8%. The growth in the assay with UACC-257 melanoma is 43.9%; with M14 melanoma it was 3.55% (active).

Consider `Cc1ccc(Nc2nc(N)nc(N)c2N=O)cc1Cl`, for which the growth was 71.9% with NCI-H23 lung; 94.1% with NCI-H226 lung; 104% in the assay with NCI-H322M lung; 76% in the assay on HOP-62 NSCLC; 102% in the assay with NCI-H460 lung; 63% in the assay on HOP-92 NSCLC. The growth was 75.4% in the assay with NCI-H522 lung; 98.3% in the assay on A549/ATCC NSCLC; 79.4% in the assay on 786-0 renal; 111% in the assay with COLO 205 colon; 73.7% with DU-145 prostate; 69.9% in the assay with K-562 leukemia. In addition, the growth was 82.2% with MALME-3M melanoma; 95.6% with MDA-MB-231 breast; 91.8% in the assay with RXF 393 renal; 65.6% in the assay with SF-268 CNS; 105% in the assay with SF-295 CNS; 82% in the assay on SF-539 CNS. The growth was 92.2% with UACC-257 melanoma and 88.4% in the assay on M14 melanoma.
